Compounds with a hit are over-represented: about 7.3% of the library has one in this group of screens.
IP6K1 inhibitor = inhibitors of human IP6K1 | Q92551 | IP6K1 kinase, ADP-Glo luminescence, 2 h; active compounds read low | activity change, % (series mostly up to about 58 µM) | hit rate 0.81% among 140,000 | AID 1645851; in the data active = activity change below about -25%; also: % is scaled to controls: 0 for no effect and ±100 for the full control effect
Target sequence (Q92551 whole entry, looked up): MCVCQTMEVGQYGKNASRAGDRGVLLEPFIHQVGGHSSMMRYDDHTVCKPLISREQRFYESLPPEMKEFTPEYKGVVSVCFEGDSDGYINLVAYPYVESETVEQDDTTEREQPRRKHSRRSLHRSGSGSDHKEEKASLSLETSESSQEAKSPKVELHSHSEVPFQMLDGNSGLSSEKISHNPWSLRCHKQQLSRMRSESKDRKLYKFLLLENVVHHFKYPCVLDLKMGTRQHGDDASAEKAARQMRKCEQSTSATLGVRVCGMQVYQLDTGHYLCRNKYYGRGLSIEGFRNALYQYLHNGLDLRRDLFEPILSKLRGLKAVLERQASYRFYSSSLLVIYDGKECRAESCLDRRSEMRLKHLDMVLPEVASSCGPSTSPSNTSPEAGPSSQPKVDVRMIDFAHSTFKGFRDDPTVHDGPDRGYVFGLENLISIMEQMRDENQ
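ADP-Glo luminescence measures ADP made by human IP6K1 during a 2 h RT reaction with ATP/IP6 (mix at 1.3 mM/130 uM); top library doses 57.5 and 19.1 uM final.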
3T3 cytotox = NIH 3T3 cell cytotoxicity. NIH 3T3 viability, CellTiter-Glo ATP luminescence, 48-72 h. Potency, µM (titrated, usually from 96.7 µM), inactives show at the highest dose activity change, negative = cytotoxicity, actives largely listed as inhibitors. hit rate 4.3% among 94,000; also: potency is read from the fitted curve at half-maximal effect; % is scaled to controls: 0 for no effect and ±100 for the full control effect; nearly all actives have a fitted effect of over 55% in size
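First NIH 3T3 cells are plated at 400 cells/well; next compound is pinned in; then plates incubate 48 or 72 hr at 37 °C; finally CellTiter-Glo is added and luminescence read after 10 min.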
HEK cytotox = kills HEK 293 cells | HEK 293 viability, ATP luminescence (CellTiter-Glo), 48-72 h | Potency, µM (series often up to 115 µM), inactives show top-dose activity change, negative = cytotoxicity, most hits filed as inhibitors | hit rate 6.6% among 94,000 | AID 1345083; also: potency is read from the fitted curve at half-maximal effect; % is scaled to controls: 0 for no effect and ±100 for the full control effect; nearly all actives have a fitted effect of over 60% in size
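HEK 293 seeded at 250 cells/well receive compound via pintool. After 48 or 72 hr at 37 degree Celsius, 5% CO2 and 95% humidity, CellTiter-Glo is dispensed and luminescence read following 10 min at room temperature.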
FLuc inh-1 = Photinus pyralis luciferase inhibition; P08659; purified P. pyralis luciferase, luminescence, biochemical; Potency, µM (doses to about 115 µM), hits mostly inhibitors; hit rate 2.5% among 76,000; AID 1347043; also: potency is read from the fitted curve at half-maximal effect; % is scaled to controls: 0 for no effect and ±100 for the full control effect; nearly all actives have a fitted effect of over 65% in size
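Inhibitors were tested against purified firefly luciferase in a biochemical, low-substrate format (both substrates at 10uM) and luminescence measured with a CCD imager.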
SNCA viab count = reduces viability of HEK-293 SNCA reporter cells; HEK-293-SNCA-luc viability, GF-AFC fluorescence, 24 h; Potency, µM (series often up to 57.1 µM), for inactives: at the highest dose activity change, negative = cytotoxicity, most hits filed as cytotoxic; hit rate 0.12% among 150,000;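 also: potency is read from the fitted curve at half-maximal effect; 0% = DMSO-treated cells and -100% = medium-only wells without cells; nearly all actives have a fitted effect of over 30% in size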
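HEK-293-SNCA-luc cells (1500/well) plated 24 h, then exposed 24 h to a dilution series; GF-AFC added 30 min at 37C, fluorescence 405/540 nm; normalised to medium-only and DMSO wells, Hill fit.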
SNCA expr inh = reduces expression of the alpha-synuclein gene. HEK-293 SNCA-luciferase knock-in, luminescence, 24 h. Potency, µM (titrated, usually from 57.2 µM), for the others: at the highest dose activity change, negative = inhibition, actives largely listed as inhibitors. hit rate 0.17% among 140,000. AID 1671194;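 also: potency is read from the fitted curve at half-maximal effect; plate controls were DMSO cells for no effect and cell-free wells for full effect; nearly all actives have a fitted effect of over 45% in size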
FLuc SDR -ATP = stabilizes firefly luciferase without ATP; shares compounds with FLuc inh-1; Purified FLuc-C-HiBiT, Nano-Glo HiBiT luminescence, no ATP; Potency, µM (series often up to 32.7 µM), inactives show at the top dose activation (signal gain), hits mostly activators; hit rate 7.8% among 1,300; also: potency is read from the fitted curve at half-maximal effect; nearly all actives have a fitted effect of over 55% in size
FLuc SDR ATP = firefly luciferase binding stabilization, ATP added. shares compounds with FLuc inh-1. purified FLuc-C-HiBiT + ATP, HiBiT complementation luminescence. Potency, µM (titrated, usually from 32.7 µM), without a hit: top-dose activation (gain of signal), usual class: activators. hit rate 8.7% among 1,300. AID 1963319;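 also: signal reports ligand binding via conformational change of the enzyme rather than luciferase catalysis; potency is read from the fitted curve at half-maximal effect; % of control where 0% means no effect; nearly all actives have a fitted effect of over 55% in size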
FLuc inh-2 = firefly luciferase enzyme inhibition; shares compounds with FLuc inh-1; purified FLuc-C-HiBiT enzyme, luciferin luminescence; Potency, µM (highest dose often 32.7 µM), for the others: top-dose activity change, negative = inhibition, hits mostly inhibitors; hit rate 42% among 1,300; also: potency is read from the fitted curve at half-maximal effect; % is scaled to controls: 0 for no effect and ±100 for the full control effect; nearly all actives have a fitted effect of over 70% in size
* = called active by the depositor; i = inactive; u = inconclusive; x = no result shown; [ ] = remark or other dose. Unless noted, calls follow the shape of the dose curve; as a rule, active = well fitted curve in the direction sought with a large enough effect; inconclusive = small, poorly fitted or top-dose-only effect, or another doubt; inactive = no such curve, though single readings can be large; an effect the other way counts as inactive or inconclusive.

SMILES | IP6K1 inhibitor | 3T3 cytotox | HEK cytotox | FLuc inh-1 | SNCA viab count | SNCA expr inh | FLuc SDR -ATP | FLuc SDR ATP | FLuc inh-2
COc1ccc(Cc2nc3nccc(-c4ccc5c(c4)OCCCO5)n3n2)cc1 | 12 | u | u | i | 4% | 2% | x | x | x
CCS(=O)(=O)c1cccc(C(=O)Nc2ccc(-c3nc4ccccc4s3)c(O)c2)c1 | 16 | x | x | x | 5% | 6% | 4% | 4% | u
Cc1cn2nc(C(=O)Nc3ccc(C(=O)NCCc4cccs4)cc3)cc2c(=O)[nH]1 | 7 | 5% | 16% | 4.5µM* | -8% | -24% | u | u | 8.8µM*
Cc1noc(-c2cccc(F)c2)c1C(=O)NCc1ccc(Cl)cc1 | -15 | u | u | i | 5% | -1% | x | x | x
Cc1c(-c2ccccc2F)[nH]c2ccc(CNC(=O)C3CCCN(C(N)=O)C3)cc12 (centres undefined) | 26 | u | u | 3.5µM* | -13% | 5% | 31% | u | 5.6µM*
O=C1C(OCC2CC2)C2(CCCCC2)N1C1CCN(Cc2cccnc2)CC1 (centres undefined) | -10 | -15% | u | i | -3% | u | x | x | x
Cc1cnc2c(Cl)c(C(=O)N[C@@H]3COCC[C@@H]3OCC3CC3)nn2c1 | -5 | -19% | -12% | i | -3% | 11% | x | x | x
CCC(=O)Nc1cc2nn(-c3ccc(C)cc3)nc2cc1C | 1 | x | x | x | 3% | 2% | u | u | 0.39µM*
Cc1nnc2ccc(N3CCC(N[S+](C)(=O)[O-])CC3)nn12 | -10 | -22%[138 µM] | -3%[172 µM] | x | x | x | x | x | x
CCOC(=O)C1CCN(C(=O)c2cn3cc(-c4cccc(OC)c4)sc3n2)CC1 | 6 | u | u | x | -8% | -6% | x | x | x
Cn1ccnc1CN1CCNc2cc(Nc3ccccc3)ncc2C1 | 7 | u | u | 4.5µM* | -19%[87.6 µM] | 45%[87.6 µM] | 26%[49.3 µM] | 17%[49.3 µM] | u
COc1cccc(Nc2nc(-c3ccccc3)no2)c1 | -11 | 45µM* | u | 0.79µM* | -5% | 30% | u | u | 6.2µM*
CN1CCc2nc3sc(C(=O)Nc4cccc(C#N)c4)c(N)c3cc2C1 | 30 | x | x | x | 5% | 200% | 14% | 16% | -12%
CCCOc1cccc(C(=O)Nc2ccc(-c3nc4ccccc4s3)c(Cl)c2)c1 | -8 | x | x | x | 1% | 27% | 9% | 9% | u
O=C1Cc2c(-c3ccsc3)n[nH]c2CN1CC1CC1 | 14 | u | -17%[230 µM] | i | -9%[87.6 µM] | 11%[87.6 µM] | x | x | x
Cc1c(C(=O)Nc2cccc(-c3nc4ccccc4s3)c2)oc2ccc(F)cc12 | 19 | x | x | x | 3% | 61% | 12% | 8% | -14%
COc1cccc(C(=O)Nc2ccc(-c3nc4ccccc4s3)cc2Cl)c1 | 4 | x | x | x | -1% | 38% | 14% | 9% | -1%
CC1(NC(=O)C2CC2)CN(Cc2nc(-c3ccccc3)cs2)C1 | 48 | u | -29%[172 µM] | 13µM* | 3%[87.6 µM] | u | 16%[49.3 µM] | 13%[49.3 µM] | u
CC(c1ccc(-c2cc(N)ccn2)cc1)N1CCCCC1 (centres undefined) | 16 | -25% | u | i | -26% | 6% | x | x | x
O=C(Nc1cccc(-c2nnc3n2CCCC3)c1)C1CCC1 | 8 | 5% | -11% | i | u | -22% | x | x | x
Nc1nn(-c2ccccc2)nc1C(=O)OCc1ccccc1 | 20 | x | x | x | 2% | 168% | 13% | 10% | -13%
Nc1nc2c([nH]c(=O)n2[C@H]2C[C@H](O)[C@@H](CO)O2)c(=O)[nH]1 | x | x | x | x | x | x | 11% | 8% | 7%
O=C(O)c1cccc(-c2noc(-c3cccc([N+](=O)[O-])c3)n2)c1 | x | x | x | x | x | x | 11µM* | 0.0079µM* | 0.007µM*

Screens from PubChem BioAssay.
